PubChem BioAssay (EPA / NIEHS)
Records with an inconclusive call do not appear. Some compounds were tested as several samples or in several runs, with calls that do not always agree. The source made the active and inactive calls. The calls were made as follows, unless noted: active = hit-call score of the fitted dose curve at least 0.9, where 1 is the maximum; inactive = score below 0.9.

Columns and labels:
[1] = target: Bile acid receptor (Homo sapiens) (UniProt Q96RI1); assay: ATG_FXR_TRANS: Attagene TRANS-FACTORIAL HepG2 Assay for Farnesoid X Receptor (FXR) (AID 2282979; active = hit-call score of the fitted dose curve at least 0.9, where 1 is the maximum;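 also: hits raise reporter mRNA above DMSO so AC50 marks FXR activation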); settings: HepG2 Attagene TRANS FXR-GAL4 reporter transcription
Procedure, shortened: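 Chimeric FXR-GAL4 activity in transiently transfected human HepG2 liver cells is scored as induction of reporter mRNA after 24 h of dosing. Detection uses RT-PCR with fluorescent labelling and capillary electrophoresis, with DMSO serving as baseline.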

[2] = target: Oxysterols receptor LXR-alpha (Homo sapiens) (UniProt Q13133); assay: ATG_LXRa_TRANS: Attagene TRANS-FACTORIAL HepG2 Assay for human Liver X Receptor alpha (LXRa) (AID 2282980; active = hit-call score of the fitted dose curve at least 0.9, where 1 is the maximum); settings: HepG2 Attagene TRANS reporter, LXRa transactivation
Procedure, shortened: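 Transient HepG2 transfectants, 24 h dosing, RT-PCR/CE mRNA reporter quantitation; gain-of-signal vs DMSO.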

[3] = ATG_M_06_TRANS: Attagene TRANS-FACTORIAL HepG2 Assay for M06 Transcription Factor (Internal Marker) (AID 2282983; active = hit-call score of the fitted dose curve at least 0.9, where 1 is the maximum;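 also: reporter transcript level by RT-PCR then capillary electrophoresis fluorescence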); settings: HepG2 Attagene TRANS M06 internal marker reporter
Procedure, shortened: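 Measured by capillary electrophoresis of fluorescently labelled RT-PCR products, this endpoint reflects reporter mRNA in HepG2 cells harbouring exogenous NR-GAL4 reporter constructs after 24 h exposure, with DMSO as baseline.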

[4] = target: Transcriptional activator Myb (Homo sapiens) (UniProt P10242); assay: ATG_Myb_CIS: Attagene CIS-FACTORIAL HepG2 Assay for human Myeloblastosis (Myb) Proto-Oncogene Transcription Factor (AID 2282986); settings: HepG2 Attagene CIS-FACTORIAL Myb reporter transcription; actives raise or lower the signal
Procedure, shortened: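 Transiently transfected HepG2 cells, treated 24 h. Reporter mRNA quantified by RT-PCR/capillary electrophoresis; bidirectional fit relative to DMSO.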

[5] = target: Nuclear respiratory factor 1 (Homo sapiens) (UniProt Q16656); assay: ATG_NRF1_CIS: Attagene CIS-FACTORIAL HepG2 Assay for human Nuclear Respiratory Factor 1 (NRF1) Orphan Gene (AID 2282987); settings: HepG2 NRF1 cis-element reporter, Attagene multiplex; actives raise or lower the signal
Procedure, shortened: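 Cells (HepG2, transient MRTU transfection) are exposed to compound for 24 h, then RNA isolated and reporter mRNA amplified and fluorescently labelled. Fragments are separated by capillary electrophoresis; signal change is fitted bidirectionally relative to DMSO.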

[6] = ATG_NFI_CIS: Attagene CIS-FACTORIAL HepG2 Assay for human Nuclear Factor I (NFI) (AID 2282989); settings: HepG2 cis-regulatory reporter, NFI response element transcription; actives raise or lower the signal
Procedure, shortened: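 Reporter transcription driven by endogenous transcription factors in HepG2 cells; 24 h treatment. Quantitation by labelled RT-PCR fragments on capillary electrophoresis, gain- or loss-of-signal relative to DMSO.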

[7] = target: Myc proto-oncogene protein (Homo sapiens) (UniProt P01106); assay: ATG_Myc_CIS: Attagene CIS-FACTORIAL HepG2 Assay for human Myelocytomatosis (Myc) Proto-Oncogene Transcription Factor (AID 2282990); settings: HepG2, Attagene cis-reporter transcription factor activity; actives raise or lower the signal
Procedure, shortened: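 Cells of the HepG2 human liver line bear multiple cis-driven reporter transcription units. Reporter mRNA after 24 h exposure is reverse-transcribed, amplified, labelled and resolved by capillary electrophoresis, with gain- or loss-of-signal fitting relative to DMSO.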

[8] = ATG_NF_kB_CIS: Attagene CIS-FACTORIAL HepG2 Assay for human Nuclear Factor Kappa B (NF-kB) (AID 2282991); settings: HepG2 Attagene cis-factorial NF-kB reporter mRNA; actives raise or lower the signal
Procedure, shortened: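 Measures mRNA induction of an NF-kB-responsive cis-element reporter in HepG2 cells transfected with multiple reporter units, sampled 24 h post-dosing; quantified by fluorescence after RT-PCR and capillary electrophoresis, fitted for activation or inhibition against DMSO.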

[9] = ATG_NRF2_ARE_CIS: Attagene CIS-FACTORIAL HepG2 Assay for human Nuclear Factor Erythroid 2 Related Factor 2 (NFR2) response to Antioxidant Response Elements (ARE) (AID 2282992); settings: HepG2 Attagene ARE/NRF2 reporter, transcription factor activity; actives raise or lower the signal;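 as to AC50: reporter mRNA level measured by RT-PCR and capillary electrophoresis fluorescence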
Procedure, shortened: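 HepG2 cells transiently transfected with multiplexed cis-regulated reporter transcription units measure endogenous transcription factor activity. Reporter mRNA at 24 h is quantified by RT-PCR, fluorescent labelling and capillary electrophoresis, with bidirectional fitting relative to DMSO.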

[10] = ATG_Oct_MLP_CIS: Attagene CIS-FACTORIAL HepG2 Assay for human Octamer-Binding Transcription Factor (Oct) (AID 2282993); settings: HepG2 Attagene cis-factorial Oct reporter, mRNA; actives raise or lower the signal
Procedure, shortened: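 Transfected HepG2 cells, 24 h treatment. Reporter mRNA quantified by RT-PCR–capillary electrophoresis; bidirectional fitting against DMSO.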

[11] = target: Cellular tumor antigen p53 (Homo sapiens) (UniProt P04637); assay: ATG_p53_CIS: Attagene CIS-FACTORIAL HepG2 Assay for human p53 Transcription Factor (AID 2282994); settings: HepG2 p53 cis-element reporter, Attagene mRNA; actives raise or lower the signal
Procedure, shortened: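 HepG2 cells transiently transfected with multiplexed cis-regulated reporter transcription units read endogenous TF activity. After 24 h compound exposure, reporter mRNA was quantified by RT-PCR, fluorescent labelling, HpaI digestion and capillary electrophoresis; bidirectional fits versus DMSO baseline.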

[12] = BSK_3C_TissueFactor: BioMAP Diversity Plus: 3C Assay for Tissue Factor Biomarker Activity (AID 2282997); settings: BioMAP 3C HUVEC, tissue factor biomarker readout; actives raise or lower the signal
Procedure, shortened: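 Values derive from bidirectional curve fitting against DMSO of Tissue Factor ELISA signals, taken 24 h after dosing primary human umbilical vein endothelial cells.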

[13] = BSK_3C_VCAM1: BioMAP Diversity Plus: 3C Assay for Vascular cell adhesion molecule 1 (VCAM1) Biomarker Activity (AID 2282999); settings: BioMAP 3C HUVEC, VCAM1 ELISA, cytokine-stimulated; actives raise or lower the signal
Procedure, shortened: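 Endothelial cells from human umbilical vein are treated with test chemical. At 24 h, VCAM-1 is measured by ELISA, and responses in either direction are fitted relative to DMSO.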

[14] = BSK_4H_Eotaxin3: BioMAP Diversity Plus: 4H Assay for Eotaxin 3 Biomarker Activity (AID 2283000); settings: primary human endothelial cells (HUVEC); actives raise or lower the signal;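 as to outcome: CCL26 protein level quantified by ELISA in parallel with SRB cytotoxicity check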
Procedure, shortened: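 Endothelial primary cells (human umbilical vein) exposed to compound for 24 h. ELISA detection of Eotaxin-3.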

[15] = target: human Peroxisome Proliferator-activated Receptor alpha (PPARa), PPARA (gene 5465) (UniProt Q07869); assay: ATG_PPARa_TRANS: Attagene TRANS-FACTORIAL HepG2 Assay for human Peroxisome Proliferator-activated Receptor alpha (PPARa) (AID 2283001; active = hit-call score of the fitted dose curve at least 0.9, where 1 is the maximum;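 as to AC50: potency for gain of reporter signal over DMSO so agonist or activator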)
Procedure, shortened: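 Reporter transcripts from GAL4-UAS units in transfected HepG2 were quantified 24 h after dosing. Detection used reverse transcription, PCR, fluorescent primer extension and capillary electrophoresis, with DMSO as baseline.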

[16] = target: Hepatocyte nuclear factor 4-alpha (Homo sapiens) (UniProt P41235); assay: ATG_HNF4a_TRANS: Attagene TRANS-FACTORIAL HepG2 Assay for human Hepatocyte Nuclear Factor 4 alpha (HNF4a) (AID 2282982; active = hit-call score of the fitted dose curve at least 0.9, where 1 is the maximum); settings: HepG2 HNF4a transactivation reporter, mRNA readout
Procedure, shortened: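 Transfected HepG2 reporter cells are dosed for 24 h; reporter RNA is reverse-transcribed, amplified, fluorescently labelled and HpaI-digested before CE sizing. Positive-direction fit against DMSO.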

[17] = ATG_M_32_TRANS: Attagene TRANS-FACTORIAL HepG2 Assay for M32 Transcription Factor (Internal Marker) (AID 2282984; active = hit-call score of the fitted dose curve at least 0.9, where 1 is the maximum;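 also: transcript level of a background control reporter unit measured by RT-PCR and capillary electrophoresis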); settings: HepG2 Attagene TRANS M32 internal marker reporter
Procedure, shortened: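 Using transiently transfected HepG2 cells exposed to test chemicals for 24 h, reporter transcripts are converted to labelled cDNA fragments and quantified by capillary electrophoresis. DMSO defines the activity baseline.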

[18] = target: Nuclear receptor subfamily 4 group A member 2 (Homo sapiens) (UniProt P43354); assay: ATG_NURR1_TRANS: Attagene TRANS-FACTORIAL HepG2 Assay for human Nuclear Receptor Related Protein 1 (NURR1) (AID 2282985; active = hit-call score of the fitted dose curve at least 0.9, where 1 is the maximum); settings: HepG2 Attagene TRANS reporter, mRNA readout
Procedure, shortened: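 Cells: HepG2, transiently transfected. Exposure: 24 h. Detection: fluorescence of labelled RT-PCR products separated by capillary electrophoresis; upward fit versus DMSO.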

[19] = BSK_3C_uPAR: BioMAP Diversity Plus: 3C Assay for Urokinase-type plasminogen activator receptor (uPAR) Biomarker Activity (AID 2282998); settings: BioMAP 3C HUVEC, uPAR biomarker ELISA; actives raise or lower the signal
Procedure, shortened: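 Readout: ELISA for surface uPAR. System: human umbilical vein endothelial primary cells, 24 h after chemical exposure. Analysis: bidirectional fit, DMSO baseline.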

[20] = target: Oxysterols receptor LXR-beta (Homo sapiens) (UniProt P55055); assay: ATG_LXRb_TRANS: Attagene TRANS-FACTORIAL HepG2 Assay for human Liver X Receptor beta (LXRb) (AID 2282981; active = hit-call score of the fitted dose curve at least 0.9, where 1 is the maximum); settings: HepG2 Attagene TRANS GAL4-LXRb reporter, mRNA
Procedure, shortened: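 Cells: HepG2, transiently transfected with GAL4-UAS reporter units plus LXRb-Gal4 fusion. Treatment: 24 h. Detection: reporter mRNA by RT-PCR, 6-FAM labelling, HpaI digestion, capillary electrophoresis.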

Sequence of Hepatocyte nuclear factor 4-alpha (Homo sapiens) (P41235 whole entry, looked up): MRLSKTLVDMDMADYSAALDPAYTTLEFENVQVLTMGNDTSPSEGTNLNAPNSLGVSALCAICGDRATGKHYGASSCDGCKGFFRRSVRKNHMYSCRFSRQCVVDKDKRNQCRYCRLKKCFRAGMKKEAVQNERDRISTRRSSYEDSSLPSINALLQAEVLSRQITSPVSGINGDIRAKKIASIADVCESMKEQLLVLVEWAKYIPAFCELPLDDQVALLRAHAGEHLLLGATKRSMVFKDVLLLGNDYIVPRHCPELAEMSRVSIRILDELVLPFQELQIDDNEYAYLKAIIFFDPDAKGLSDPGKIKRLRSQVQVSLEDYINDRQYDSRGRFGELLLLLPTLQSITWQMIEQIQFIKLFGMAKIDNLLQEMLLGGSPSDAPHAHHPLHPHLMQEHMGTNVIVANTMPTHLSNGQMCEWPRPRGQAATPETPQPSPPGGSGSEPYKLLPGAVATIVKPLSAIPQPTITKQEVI
Sequence of Bile acid receptor (Homo sapiens) (Q96RI1 whole entry, looked up, the tested form may be a part): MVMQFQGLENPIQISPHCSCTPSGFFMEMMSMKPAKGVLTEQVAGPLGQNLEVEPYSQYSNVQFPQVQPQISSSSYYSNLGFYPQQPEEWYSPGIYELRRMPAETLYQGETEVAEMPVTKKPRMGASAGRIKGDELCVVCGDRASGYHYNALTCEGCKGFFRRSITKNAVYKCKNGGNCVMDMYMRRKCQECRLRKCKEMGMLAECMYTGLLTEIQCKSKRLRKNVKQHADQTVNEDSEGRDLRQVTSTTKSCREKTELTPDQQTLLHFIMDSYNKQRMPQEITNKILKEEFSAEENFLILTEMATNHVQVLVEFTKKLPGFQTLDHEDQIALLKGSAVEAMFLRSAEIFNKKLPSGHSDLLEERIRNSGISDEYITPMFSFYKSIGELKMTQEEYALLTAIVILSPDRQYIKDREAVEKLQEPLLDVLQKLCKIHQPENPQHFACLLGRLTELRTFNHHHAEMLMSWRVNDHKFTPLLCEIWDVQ
Sequence of Oxysterols receptor LXR-alpha (Homo sapiens) (Q13133 whole entry, looked up): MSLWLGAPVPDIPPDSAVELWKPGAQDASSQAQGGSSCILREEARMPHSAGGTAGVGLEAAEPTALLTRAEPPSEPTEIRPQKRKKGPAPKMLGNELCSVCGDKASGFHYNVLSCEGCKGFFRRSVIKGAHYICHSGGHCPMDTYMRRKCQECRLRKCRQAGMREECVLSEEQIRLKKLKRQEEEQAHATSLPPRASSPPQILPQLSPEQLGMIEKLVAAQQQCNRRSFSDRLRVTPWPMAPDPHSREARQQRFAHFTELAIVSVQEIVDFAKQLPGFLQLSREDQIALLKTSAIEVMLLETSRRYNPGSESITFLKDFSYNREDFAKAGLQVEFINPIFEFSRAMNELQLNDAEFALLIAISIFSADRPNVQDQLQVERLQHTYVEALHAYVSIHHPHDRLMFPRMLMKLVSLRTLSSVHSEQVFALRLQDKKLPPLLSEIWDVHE
Sequence of Nuclear respiratory factor 1 (Homo sapiens) (Q16656 whole entry, looked up, the tested form may be a part): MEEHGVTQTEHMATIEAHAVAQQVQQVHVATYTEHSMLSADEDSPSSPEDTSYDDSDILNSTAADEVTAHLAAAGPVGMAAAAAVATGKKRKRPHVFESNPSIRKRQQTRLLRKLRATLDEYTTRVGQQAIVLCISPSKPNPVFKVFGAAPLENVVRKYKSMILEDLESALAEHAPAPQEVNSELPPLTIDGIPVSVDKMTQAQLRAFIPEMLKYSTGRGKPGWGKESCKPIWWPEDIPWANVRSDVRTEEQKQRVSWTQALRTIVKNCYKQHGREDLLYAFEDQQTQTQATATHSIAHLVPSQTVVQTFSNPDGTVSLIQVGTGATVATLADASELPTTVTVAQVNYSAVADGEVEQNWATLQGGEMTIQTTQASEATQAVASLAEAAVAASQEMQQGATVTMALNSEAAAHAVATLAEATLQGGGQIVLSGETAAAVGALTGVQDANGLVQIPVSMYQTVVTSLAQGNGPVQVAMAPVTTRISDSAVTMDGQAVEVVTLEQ
Sequence of Transcriptional activator Myb (Homo sapiens) (P10242 whole entry, looked up): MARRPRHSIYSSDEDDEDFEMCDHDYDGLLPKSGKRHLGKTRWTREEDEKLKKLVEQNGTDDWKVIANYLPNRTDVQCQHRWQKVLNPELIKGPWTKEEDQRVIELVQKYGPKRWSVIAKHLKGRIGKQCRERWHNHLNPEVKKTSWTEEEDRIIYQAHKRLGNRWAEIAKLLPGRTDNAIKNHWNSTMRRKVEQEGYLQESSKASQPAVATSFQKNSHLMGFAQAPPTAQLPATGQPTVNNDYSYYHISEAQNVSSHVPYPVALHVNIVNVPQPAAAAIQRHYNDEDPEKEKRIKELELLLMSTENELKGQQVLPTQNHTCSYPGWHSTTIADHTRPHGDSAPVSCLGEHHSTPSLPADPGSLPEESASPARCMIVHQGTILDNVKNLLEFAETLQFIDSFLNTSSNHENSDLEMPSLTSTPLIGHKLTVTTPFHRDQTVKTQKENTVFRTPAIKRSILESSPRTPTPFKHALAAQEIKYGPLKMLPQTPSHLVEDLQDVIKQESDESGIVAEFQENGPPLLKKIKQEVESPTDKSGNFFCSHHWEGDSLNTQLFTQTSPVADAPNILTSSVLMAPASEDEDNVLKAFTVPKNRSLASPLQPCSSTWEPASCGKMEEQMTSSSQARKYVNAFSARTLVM
Sequence of Cellular tumor antigen p53 (Homo sapiens) (P04637 whole entry, looked up): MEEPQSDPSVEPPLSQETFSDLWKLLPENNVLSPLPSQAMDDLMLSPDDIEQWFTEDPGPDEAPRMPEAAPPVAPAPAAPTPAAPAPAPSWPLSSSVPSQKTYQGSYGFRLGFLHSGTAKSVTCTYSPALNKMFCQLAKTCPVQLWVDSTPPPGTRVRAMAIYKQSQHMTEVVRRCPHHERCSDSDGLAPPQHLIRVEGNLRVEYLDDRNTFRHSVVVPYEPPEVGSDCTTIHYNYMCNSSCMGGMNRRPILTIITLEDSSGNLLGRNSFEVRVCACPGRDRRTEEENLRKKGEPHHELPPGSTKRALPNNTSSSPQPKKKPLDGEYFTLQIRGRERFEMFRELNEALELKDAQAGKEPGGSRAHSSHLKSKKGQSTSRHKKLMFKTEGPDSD
Sequence of human Peroxisome Proliferator-activated Receptor alpha (PPARa), PPARA (gene 5465) (Q07869 whole entry, looked up, the tested form may be a part): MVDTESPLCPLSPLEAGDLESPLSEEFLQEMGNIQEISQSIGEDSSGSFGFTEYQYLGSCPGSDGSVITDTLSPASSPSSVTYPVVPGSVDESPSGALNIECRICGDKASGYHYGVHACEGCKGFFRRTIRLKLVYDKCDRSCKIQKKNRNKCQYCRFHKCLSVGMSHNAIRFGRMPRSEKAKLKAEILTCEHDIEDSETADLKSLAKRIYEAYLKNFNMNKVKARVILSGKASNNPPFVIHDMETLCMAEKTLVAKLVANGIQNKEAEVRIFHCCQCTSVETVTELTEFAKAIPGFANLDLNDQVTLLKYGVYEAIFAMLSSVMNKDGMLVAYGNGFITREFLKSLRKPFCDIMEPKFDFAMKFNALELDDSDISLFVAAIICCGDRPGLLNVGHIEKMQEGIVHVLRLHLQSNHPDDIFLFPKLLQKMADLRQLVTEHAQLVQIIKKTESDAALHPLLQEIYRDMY
Sequence of Nuclear receptor subfamily 4 group A member 2 (Homo sapiens) (P43354 whole entry, looked up): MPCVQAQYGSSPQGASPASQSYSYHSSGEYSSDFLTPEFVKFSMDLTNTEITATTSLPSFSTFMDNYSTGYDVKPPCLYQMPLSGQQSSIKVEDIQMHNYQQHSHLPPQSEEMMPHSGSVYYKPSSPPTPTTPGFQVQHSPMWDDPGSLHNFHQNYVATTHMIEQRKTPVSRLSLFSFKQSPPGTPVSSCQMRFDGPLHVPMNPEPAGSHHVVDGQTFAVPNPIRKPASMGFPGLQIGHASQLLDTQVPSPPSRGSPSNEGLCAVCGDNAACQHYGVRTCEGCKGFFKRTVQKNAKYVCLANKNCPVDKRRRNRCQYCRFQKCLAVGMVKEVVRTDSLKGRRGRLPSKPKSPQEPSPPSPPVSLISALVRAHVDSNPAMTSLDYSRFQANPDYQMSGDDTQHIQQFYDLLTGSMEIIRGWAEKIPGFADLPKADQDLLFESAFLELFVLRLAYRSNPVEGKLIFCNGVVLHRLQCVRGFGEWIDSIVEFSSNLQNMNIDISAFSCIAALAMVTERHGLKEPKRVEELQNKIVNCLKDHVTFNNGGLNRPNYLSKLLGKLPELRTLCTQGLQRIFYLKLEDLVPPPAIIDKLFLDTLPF
Sequence of Myc proto-oncogene protein (Homo sapiens) (P01106 whole entry, looked up): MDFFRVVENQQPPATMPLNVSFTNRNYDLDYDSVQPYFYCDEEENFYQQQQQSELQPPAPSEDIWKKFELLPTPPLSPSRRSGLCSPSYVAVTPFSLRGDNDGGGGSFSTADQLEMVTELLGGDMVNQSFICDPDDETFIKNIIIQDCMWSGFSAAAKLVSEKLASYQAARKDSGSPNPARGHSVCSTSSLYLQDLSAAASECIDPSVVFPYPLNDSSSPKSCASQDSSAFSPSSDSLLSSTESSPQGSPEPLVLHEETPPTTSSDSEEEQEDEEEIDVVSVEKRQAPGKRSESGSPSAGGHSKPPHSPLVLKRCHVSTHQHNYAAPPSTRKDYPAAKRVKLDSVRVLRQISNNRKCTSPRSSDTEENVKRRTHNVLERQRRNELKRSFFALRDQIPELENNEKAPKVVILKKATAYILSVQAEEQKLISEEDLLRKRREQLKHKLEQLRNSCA
Sequence of Oxysterols receptor LXR-beta (Homo sapiens) (P55055 whole entry, looked up, the tested form may be a part): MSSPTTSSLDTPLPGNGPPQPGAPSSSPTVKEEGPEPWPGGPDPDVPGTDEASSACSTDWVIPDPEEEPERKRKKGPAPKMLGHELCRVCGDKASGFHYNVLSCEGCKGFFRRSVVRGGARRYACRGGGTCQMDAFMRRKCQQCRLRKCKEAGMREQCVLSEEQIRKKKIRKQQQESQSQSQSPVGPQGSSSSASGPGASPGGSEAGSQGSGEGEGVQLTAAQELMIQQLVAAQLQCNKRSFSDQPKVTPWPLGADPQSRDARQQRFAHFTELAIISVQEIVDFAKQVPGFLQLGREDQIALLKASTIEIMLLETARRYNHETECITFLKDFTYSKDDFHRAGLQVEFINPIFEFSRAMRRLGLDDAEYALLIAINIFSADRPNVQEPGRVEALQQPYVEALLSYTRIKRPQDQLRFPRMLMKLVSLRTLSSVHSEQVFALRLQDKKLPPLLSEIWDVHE

CCCCC(CC)COC(=O)c1c(Br)c(Br)c(Br)c(Br)c1C(=O)OCC(CC)CCCC (stereo not drawn)
outcome [1]: inactive | outcome [2]: inactive | outcome [3]: inactive | outcome [4]: inactive | outcome [5]: inactive | outcome [6]: inactive | outcome [7]: inactive | outcome [8]: inactive | outcome [9]: inactive | outcome [10]: inactive | outcome [11]: inactive | outcome [12]: inactive | outcome [13]: inactive | outcome [14]: inactive | outcome [15]: inactive

CCOP(=S)(OCC)SCS(=O)(=O)CC
outcome [1]: inactive | outcome [2]: inactive | outcome [16]: inactive | outcome [3]: inactive | outcome [17]: inactive | outcome [4]: inactive | outcome [5]: inactive | outcome [6]: inactive | outcome [7]: inactive | outcome [8]: inactive | outcome [9]: inactive | outcome [10]: inactive | outcome [11]: inactive | outcome [12]: inactive | outcome [13]: inactive | outcome [14]: inactive | outcome [15]: inactive

COP(=O)(CCC(=O)NCO)OC
outcome [1]: inactive | outcome [2]: inactive | outcome [16]: inactive | outcome [3]: inactive | outcome [18]: inactive | outcome [4]: inactive | outcome [6]: inactive | outcome [7]: inactive | outcome [8]: inactive | outcome [9]: inactive | outcome [10]: inactive | outcome [11]: inactive | outcome [12]: inactive | outcome [19]: inactive | outcome [13]: inactive | AC50 [14]: 0.15 µM (active) | outcome [14]: inactive

O=S(=O)(c1ccc(O)cc1)c1ccc(O)cc1
outcome [1]: inactive | outcome [2]: inactive | outcome [16]: inactive | outcome [3]: inactive | outcome [17]: inactive | outcome [4]: inactive | outcome [5]: inactive | outcome [7]: inactive | outcome [8]: inactive | outcome [9]: inactive | outcome [10]: inactive | outcome [11]: inactive

O=C(O)C(F)(OC(F)(F)C(F)(F)C(F)(F)F)C(F)(F)F (stereo not drawn)
outcome [1]: inactive | outcome [2]: inactive | outcome [16]: inactive | outcome [3]: inactive | outcome [17]: inactive | outcome [18]: inactive | outcome [4]: inactive | outcome [7]: inactive | outcome [8]: inactive | outcome [9]: inactive | outcome [10]: inactive | outcome [11]: inactive | outcome [12]: inactive | outcome [19]: inactive | outcome [13]: inactive | AC50 [14]: 8.11 µM (active) | outcome [14]: inactive | AC50 [15]: 16.9 µM (active) | outcome [15]: inactive

Cc1ccc2c(c1N)C(=O)c1ccccc1C2=O
outcome [1]: inactive | outcome [2]: inactive | outcome [16]: inactive | outcome [17]: inactive | outcome [18]: inactive | outcome [4]: inactive | outcome [6]: inactive | outcome [7]: inactive | AC50 [8]: 25.4 µM (active) | AC50 [9]: 42.4 µM (active) | outcome [10]: inactive | outcome [11]: inactive | AC50 [12]: 20 µM (active) | outcome [13]: inactive | AC50 [14]: 9.4 µM (active) | outcome [15]: inactive

CC(C)(C)OOC(C)(C)C
outcome [1]: inactive | outcome [2]: inactive | outcome [20]: inactive | outcome [3]: inactive | outcome [18]: inactive | outcome [4]: inactive | outcome [7]: inactive | outcome [8]: inactive | outcome [9]: inactive | outcome [10]: inactive | outcome [11]: inactive | outcome [12]: inactive | outcome [13]: inactive | outcome [14]: inactive

CC(C)(C)c1ccc(O)cc1
outcome [1]: inactive | outcome [2]: inactive | outcome [3]: inactive | outcome [17]: inactive | outcome [4]: inactive | outcome [7]: inactive | AC50 [10]: 166 µM (active) | AC50 [11]: 170 µM (active) | outcome [12]: inactive | outcome [19]: inactive | outcome [13]: inactive | outcome [14]: inactive | outcome [15]: inactive
